HT1080 IDH1KD tx = toxicity to HT-1080 IDH1 knockdown cells (counter line) | 360,000 compounds, 2% hits | Potency, µM (titrated, usually from 46.1 µM), without a hit: top-dose activity, negative = toxicity, most hits filed as cytotoxic | HT-1080 IDH1 knockdown viability, ATP luminescence, 48 h;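 also: potency is read from the fitted curve at half-maximal effect; 0% = DMSO wells and -100% = cell-free medium wells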
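After a 2 h attachment period, IDH1KD HT-1080 cells took pin-transferred compound for 48 h at 37 °C; ATP-based luminescence after 10 min room-temperature reagent incubation reported viability.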
DT40 TDP1 no CPT = qHTS for Inhibitors of human tyrosyl-DNA phosphodiesterase 1 (TDP1): qHTS in cells in absence of CPT. DT40 Tdp1-/- hTDP1 cells, no CPT, ATP luminescence, 48 h. Potency, µM (doses to about 46.2 µM), without a hit: top-dose activity change, negative = growth inhibition, actives largely listed as inhibitors. 420,000 compounds, 15% hits; also: potency is read from the fitted curve at half-maximal effect; nearly all actives have a fitted effect of over 55% in size
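Compound effects on proliferation are scored in DT40 Tdp1-/-;hTDP1 cells in the absence of CPT. ATP levels (CellTiter-Glo luminescence) are recorded after a ≥48 hr, 37 °C incubation.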
IL1B secr inh = inflammasome signaling inhibition, IL-1 beta readout; THP-1 LPS/ATP IL-1B secretion, AlphaLISA, 16 h; stronger effect = lower value; activity change, % at 57.5 µM; 360,000 compounds, 4.7% hits; AID 743279; in the data active = activity change below about -50%; inconclusive = mostly about -30% to -49%
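Secreted IL-1B measured by AlphaLISA bead assay after 16 h compound exposure of THP-1 cells; compounds (final up to 57.5 uM) added 1 h before LPS (250 ng/mL) and ATP (1.25 mM) stimulation; lower signal means less secretion.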
HT1080NT lethal = kills 2HG-producing HT-1080-NT fibrosarcoma cells. HT-1080-NT fibrosarcoma viability, CellTiter-Glo ATP luminescence, 48 h. Potency, µM (doses to about 46.1 µM), for the others: at the highest dose activity, negative = less viability, actives largely listed as cytotoxic. 360,000 compounds, 1.6% hits;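 also: NT is the 2HG producing partner of a matched IDH1 knockdown line; potency is read from the fitted curve at half-maximal effect; 0% = DMSO-treated cells and -100% = media-only wells without cells; nearly all actives have a fitted effect of over 55% in size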
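750 cells/well, RPMI + 5% FBS; 2 h settle, compound pin-transfer, 48 h at 37 degrees C. CellTiter-Glo 10 min RT, luminescence. Normalized to DMSO and media-only wells.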
DT40 TDP1 CPT = DT40-hTDP1 cell growth loss with CPT; 420,000 compounds, 12% hits; chicken DT40 Tdp1-/-;hTDP1 cells + 20 nM CPT, ATP luminescence, 48 h; Potency, µM (doses to about 46.2 µM), for the others: at the top dose activity change, negative = growth inhibition, most hits filed as inhibitors; also: potency is read from the fitted curve at half-maximal effect; nearly all actives have a fitted effect of over 55% in size
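Chicken DT40 Tdp1-/- cells stably complemented with human TDP1 were seeded at 400 cells/well in medium containing 20 nM camptothecin, exposed to pin-transferred compounds, and grown at 37 °C for at least 48 hr. Viability was read as ATP luminescence.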
ELG1 DNA repair = blocks ELG1-dependent DNA repair in HEK293T cells; HEK293T ELG1-luciferase reporter, luminescence, 16 h; DNA damage induced by 5-fluorouridine; Potency, µM (doses to about 46.1 µM), inactives show at the highest dose activity change, negative = inhibition, hits mostly inhibitors; 330,000 compounds, 2.3% hits; AID 504467; also: potency is read from the fitted curve at half-maximal effect; nearly all actives have a fitted effect of over 55% in size
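Overnight (16 hr) co-exposure of 2,000 cells/well to 5-fluorouridine and compound at 37 °C preceded detection. Luciferase was quantified via ONE-Glo luminescence; loss of signal denotes inhibition.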
The depositor's hits bear a star; ? = inconclusive; . = no result shown; [ ] = remark or other dose. The list is not random: actives were taken first. Their share in the collection is about 19%. Unless noted, calls follow the shape of the dose curve; as a rule, active = well fitted curve in the direction sought with a large enough effect; inconclusive = small, poorly fitted or top-dose-only effect, or another doubt; inactive = no such curve, though single readings can be large; an effect the other way counts as inactive or inconclusive. Unless noted, % is scaled to controls: 0 for no effect and ±100 for the full control effect.

SMILES	HT1080 IDH1KD tx	DT40 TDP1 no CPT	IL1B secr inh	HT1080NT lethal	DT40 TDP1 CPT	ELG1 DNA repair
O=C(NC(=S)Nc1ccc(S(=O)(=O)N2CCCCC2)cc1)c1cccs1	-5%	18µM*	0	-8%	26µM*	-8%
Cc1ccc(C(=O)NCCOc2cccc(C)c2)cc1	-1%	-6%	-20	1%	1%	?
COc1ccc(Br)cc1/C=C/C(=O)Nc1c(C)cccc1C	?	23µM*	-13	2%[9.24 µM]	?	-22%
O=C(NC1CCCCC1)C(c1ccc(C(F)(F)F)cc1)n1c(=O)c(-c2ccccc2)nc2ccccc21 (stereo unspecified)	0%	13µM*	27	-20%	?	.
Cc1nn(-c2ccccc2)c(C)c1/C=N/NC(=O)CSc1nc2ccccc2c(=O)n1-c1ccc(Br)cc1	13µM*	?	20	21µM*	?	-19%
Cc1oc(-c2ccc(C(=O)NCc3ccccc3)cc2)nc1CS(=O)(=O)c1ccccc1	.	?	.	.	-18%	.
COc1cccc(C=Nc2ccccc2C(=O)Nc2ccccc2)c1O	7%	0%	-3	9%	8%	?
O=C(Cn1cccc1C(=O)c1ccccc1)NCCCN1CCOCC1	21%	-16%	-2	21%	-25%	1%
CCCC(C)c1oc(=O)cc(O)c1C (stereo unspecified)	8%	-12%	25	11%	-8%	7%
Clc1ccccc1OCCN1CCCCC1	?	-10%	-2	14%	-12%	-1%
O=C(Nc1ccc(Cl)cc1)C1=Cc2cc(Cl)ccc2OC1	4%	26µM*	-17	20%	18µM*	-13%
Cc1ccc(OCC(=O)NNC(=S)NC(=O)C2CCCCC2)c(C)c1	-8%	21µM*	75	-13%	?	1%
C[C@H](NC(=O)c1nc[nH]c1C(=O)N[C@@H](C)c1ccccc1)C(=O)OC(C)(C)C	3%	3%	0	8%	?	-8%
CCOC(=O)C1=C(COC(=O)/C=C/c2cccc(Cl)c2)NC(=O)NC1C (stereo unspecified)	10%	-3%	6	-3%	1%	?
O=C(Cn1c2ccccc2c(=O)c2ccccc21)N/N=C/c1cc([N+](=O)[O-])ccc1N1CCCCCC1	9%	-2%	1	4%	0%	?
COc1ccc(/C=N/Nc2nc(C)cc(-c3ccccc3)n2)cc1OC	-24%	?	?	-27%	-124%	?
O=C(c1ccccc1)C1OC1C(=O)c1ccccc1 (stereo unspecified)	?	6.5µM*	-96*	?	4.1µM*	.
Cc1ccc2c(COC(=O)c3ccccc3OC(F)F)cc(=O)oc2c1	-1%	-23%	29	0%	-11%	?
Cc1nn(Cc2c(Cl)cccc2Cl)c(C)c1NC(=O)c1cn(-c2ccccc2)nc1-c1ccccc1	4.1µM*	4.6µM*	28	3.7µM*	6.5µM*	?
COc1ccccc1NS(=O)(=O)c1ccc(C(=O)NCc2ccc(S(N)(=O)=O)cc2)cc1	1%	15µM*	9	-9%	?	-3%
CCN(C[C@H]1N[C@@](CC)(C(=O)OC)[C@H]2C(=O)N(Cc3ccccc3)C(=O)[C@@H]12)C(=O)Nc1ccc(C)cc1	-6%	?	-5	-1%	?	0%
CCOC(=S)SCC(=O)Nc1nc(-c2ccc(Br)cc2)cs1	6.5µM*	4.6µM*	-100*	7.3µM*	4.6µM*	?
Cc1cccc(NC(=O)/C(C#N)=C/c2ccc(Cl)cc2)n1	10%	-16%	-2	14%	-13%	5%
COc1cccc(C2=CC(c3cccs3)n3nnnc3N2)c1 (stereo unspecified)	8.2µM*	3.3µM*	0	8.2µM*	2.3µM*	1%
CCC(=O)Nc1cccc(-c2ccc(N3CCN(C)CC3)nn2)c1	3%	-17%	-3	4%	-14%	?
SMILES	HT1080 IDH1KD tx	DT40 TDP1 no CPT	IL1B secr inh	HT1080NT lethal	DT40 TDP1 CPT	ELG1 DNA repair
Cc1cc(-c2ccccc2)nc(N/N=C/c2cccnc2)n1	0%	-28%	-4	9%	-23%	-21%
COc1cc(C(=O)NCC(c2cccs2)N2CCOCC2)c([N+](=O)[O-])cc1OC (stereo unspecified)	-2%	-21%	1	2%	2%	1%
CCC(C)NCCCOc1ccc(C)cc1OC (stereo unspecified)	18%	-21%	-1	18%	-7%	7%
COc1ccccc1C(=O)NCC(=O)N1CCN(c2ncccn2)CC1	2%	6%	-14	9%	15%	28%
CC1(C(=O)NS(=O)(=O)c2cccc(C#N)c2)CCN1C(=O)Cc1ccccc1 (stereo unspecified)	25%	1%	14	6%	9%	.
C[C@H]1CN=C(N(C)C)N1CC1CCCC1	-3%	-19%	25	-1%	-7%	0%
CCc1nc(CN2CCN(c3cc(C(F)(F)F)ccn3)CC2)c(C)[nH]1	-2%	16µM*	0	-14%	23µM*	7.3µM*
CCN(Cc1ccccc1)C(=O)CC(=O)N(CC)Cc1ccccc1	17%	-15%	-5	1%	16%	-2%
CC(C)c1nc2ccccc2c2nnc(SCC(=O)NCc3ccco3)n12	-29%	?	6	-2%	16µM*	-10%
COC(=O)c1ccccc1NC(=O)CCC(=O)N1CC(C)Oc2ccc(C)cc21 (stereo unspecified)	1%	?	9	10%	15µM*	?
CCOC(=O)c1c(C)oc2nc(C)nc(NCc3ccc(F)cc3)c12	.	16µM*	.	.	?	.
FC(F)C(F)(F)Oc1cccc(Nc2nccn3c(-c4cccc5ccccc45)cnc23)c1	?	?	-26	?	16µM*	.
C=CCn1c(=O)c2ccccc2n2c(SC(C)C(=O)Nc3nc(-c4ccccc4)cs3)nnc12 (stereo unspecified)	-13%	3.7µM*	-18	-5%	9.2µM*	?
Cc1cc(=O)n(CC(=O)N2CCCc3ccccc32)c2c1c(C)nn2-c1cccc(F)c1	.	?	.	.	16µM*	.

Source: PubChem BioAssay
